# Assay results: PubChem BioAssay (NCATS)
# Inconclusive results are not listed. Where a call stands in place of a potency, no number is given. Calls of active or inactive are those of the source. Unless noted, the call rests on the fitted dose curve; in most records, active means well fitted curve in the direction sought with a large enough effect; inconclusive means small, poorly fitted or top-dose-only effect, or another doubt; inactive means no such curve, though single readings can be large; an effect the other way counts as inactive or inconclusive.
# What was measured:
# [1] = target: Thioredoxin reductase 1, cytoplasmic (Rattus norvegicus) (UniProt O89049); test: qHTS Assay for Inhibitors of Mammalian Selenoprotein Thioredoxin Reductase 1 (TrxR1) (AID 488773); conditions: Potency: inhibition;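 further: drop in NADPH fluorescence over an 8 min run after selenite addition; series mostly up to about 57 µM; nearly all actives have a fitted effect of over 40% in size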
# Sequence of Thioredoxin reductase 1, cytoplasmic (Rattus norvegicus) (O89049 whole entry, looked up): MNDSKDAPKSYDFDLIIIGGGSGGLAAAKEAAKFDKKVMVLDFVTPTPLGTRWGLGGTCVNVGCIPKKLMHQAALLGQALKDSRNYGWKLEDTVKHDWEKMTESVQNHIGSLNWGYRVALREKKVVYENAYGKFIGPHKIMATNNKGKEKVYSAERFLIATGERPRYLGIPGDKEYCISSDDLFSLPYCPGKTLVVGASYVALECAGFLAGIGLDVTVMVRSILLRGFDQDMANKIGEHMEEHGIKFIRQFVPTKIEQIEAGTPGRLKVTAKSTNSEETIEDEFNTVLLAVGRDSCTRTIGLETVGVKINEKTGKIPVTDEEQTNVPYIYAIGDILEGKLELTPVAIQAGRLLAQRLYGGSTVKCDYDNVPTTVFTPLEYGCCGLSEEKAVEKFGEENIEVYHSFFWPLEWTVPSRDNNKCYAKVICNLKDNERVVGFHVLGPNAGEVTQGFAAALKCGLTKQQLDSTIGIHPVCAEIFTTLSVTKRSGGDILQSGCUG
# Procedure, shortened: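 Inhibition is scored from the loss of NADPH fluorescence between first and last reads of an 8-min kinetic run. Selenite (400 uM) was the substrate, added after 15 min compound preincubation at room temperature.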
# [2] = target: Flap endonuclease 1 (Homo sapiens) (UniProt P39748); test: qHTS Validation Assay for the Inhibitors of Human Flap endonuclease 1 (FEN1) (AID 488816)
# Procedure, shortened: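 qHTS format: compounds and 10 nM FEN1 incubated 15 min at room temperature before adding 50 nM substrate. Cleavage followed by reads at 0 and 15 min; normalized data fitted to a four-parameter Hill curve.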
# [3] = target: M-phase phosphoprotein 8 (Homo sapiens) (UniProt Q99549); test: qHTS Validation Assay for Inhibitors for MPP8 Chromodomain Interactions with Methylated Histone Tails (AID 488949);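 further: 50 nM MPP8 with 50 nM peptide preformed then compounds added for 30 min; AlphaScreen signal from MPP8 chromodomain bound to biotinylated H3K9me3 peptide; top concentration of the series differs between compounds; nearly all actives have a fitted effect of over 55% in size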
# Procedure, shortened: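 50 nM MPP8 + 50 nM b-H3K9me3 peptide, PBS pH 7.4/0.01% Tween-20, 30 min RT; + cpd 30 min RT; + AlphaScreen donor/Ni-chelate acceptor beads 10 ug/mL final, 30 min dark; luminescence read.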
# [4] = target: Chromobox protein homolog 1 (Homo sapiens) (UniProt P83916); test: qHTS Validation Assay for Inhibitors of HP1-beta Chromodomain Interactions with Methylated Histone Tails (AID 488953);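 further: loss of AlphaScreen luminescence from HP1-beta binding biotinylated H3K9me3 peptide; series mostly up to about 110 µM; nearly all actives have a fitted effect of over 50% in size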
# Sequence of Chromobox protein homolog 1 (Homo sapiens) (P83916 whole entry, looked up): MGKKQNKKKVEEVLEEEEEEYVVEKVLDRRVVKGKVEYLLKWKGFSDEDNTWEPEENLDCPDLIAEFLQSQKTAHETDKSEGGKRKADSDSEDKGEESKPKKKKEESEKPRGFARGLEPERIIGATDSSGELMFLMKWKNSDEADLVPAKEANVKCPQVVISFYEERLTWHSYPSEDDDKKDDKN
# Procedure, shortened: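 Disruption of preformed HP1-beta:H3K9me3 peptide complexes (both 50 nM, PBS pH 7.4 with 0.01% Tween-20) is measured by AlphaScreen after 30 min compound exposure at room temperature, using streptavidin donor and nickel chelate acceptor beads at 10 ug/mL final.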
# [5] = target: Methanococcus maripaludis chaperonin (MmCpn) (UniProt Q6LX38); test: High-Throughput Screening for Modulators of Cytosolic Chaperonin Activity: MmCpn Primary Screen (AID 488978);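 further: 50 nM MmCpn enzyme hydrolysing 30 µM ATP at 37 °C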
# Sequence of Methanococcus maripaludis chaperonin (MmCpn) (Q6LX38 1-543): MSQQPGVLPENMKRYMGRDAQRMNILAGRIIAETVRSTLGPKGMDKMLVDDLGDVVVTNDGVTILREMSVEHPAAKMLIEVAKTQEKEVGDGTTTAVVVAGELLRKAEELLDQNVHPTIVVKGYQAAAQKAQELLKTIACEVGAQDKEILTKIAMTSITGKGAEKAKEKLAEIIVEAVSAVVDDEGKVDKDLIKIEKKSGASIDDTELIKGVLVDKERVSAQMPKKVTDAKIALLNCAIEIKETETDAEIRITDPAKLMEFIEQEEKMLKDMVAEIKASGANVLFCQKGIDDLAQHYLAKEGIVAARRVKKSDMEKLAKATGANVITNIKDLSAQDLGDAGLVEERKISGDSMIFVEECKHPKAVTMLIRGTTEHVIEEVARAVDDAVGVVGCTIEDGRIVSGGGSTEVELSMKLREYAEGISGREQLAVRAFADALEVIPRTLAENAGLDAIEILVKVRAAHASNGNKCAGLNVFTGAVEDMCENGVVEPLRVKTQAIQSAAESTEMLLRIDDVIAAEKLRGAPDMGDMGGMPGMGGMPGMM
# Procedure, shortened: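 Steps: chaperonin 50 nM final; add compound, 5 min RT; start with ATP, 30 uM final; hold 10 min at 37C; add ADP Transcreener HTRF reagent, 5 min; read ex 320, em 590 and 665 nm.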
# [6] = target: Transient receptor potential cation channel subfamily V member 1 (Homo sapiens) (UniProt Q8NER1); test: HTS Assay for Compounds that Act as Enhancers of the Vanilloid Receptor 1 (AID 488979)
# Sequence of Transient receptor potential cation channel subfamily V member 1 (Homo sapiens) (Q8NER1 whole entry, looked up): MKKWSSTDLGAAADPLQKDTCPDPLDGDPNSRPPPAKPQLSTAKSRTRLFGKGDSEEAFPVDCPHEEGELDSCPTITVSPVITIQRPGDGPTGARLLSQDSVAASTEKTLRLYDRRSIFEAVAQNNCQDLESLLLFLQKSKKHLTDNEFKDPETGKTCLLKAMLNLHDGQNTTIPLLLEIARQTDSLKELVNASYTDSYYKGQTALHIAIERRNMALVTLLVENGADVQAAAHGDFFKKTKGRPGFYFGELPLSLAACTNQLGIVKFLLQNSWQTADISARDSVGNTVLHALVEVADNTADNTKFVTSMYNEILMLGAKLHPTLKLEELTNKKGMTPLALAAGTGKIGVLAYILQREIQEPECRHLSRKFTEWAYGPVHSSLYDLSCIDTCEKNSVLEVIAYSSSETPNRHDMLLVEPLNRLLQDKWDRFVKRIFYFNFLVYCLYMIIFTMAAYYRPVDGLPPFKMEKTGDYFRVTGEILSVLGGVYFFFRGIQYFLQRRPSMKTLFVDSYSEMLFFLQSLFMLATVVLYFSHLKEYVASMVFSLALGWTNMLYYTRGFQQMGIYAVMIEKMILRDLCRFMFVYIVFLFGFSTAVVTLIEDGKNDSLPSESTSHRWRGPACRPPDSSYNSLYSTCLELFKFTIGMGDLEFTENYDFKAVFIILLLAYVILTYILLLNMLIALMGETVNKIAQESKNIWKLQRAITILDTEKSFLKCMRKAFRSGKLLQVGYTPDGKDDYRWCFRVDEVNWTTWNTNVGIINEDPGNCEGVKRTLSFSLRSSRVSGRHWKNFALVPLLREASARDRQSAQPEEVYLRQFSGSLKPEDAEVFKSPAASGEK
# Procedure, shortened: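 Calcium influx kinetics via Fluo-8 (480/520 nm) in TRPV1-expressing cells, 2000/well cultured overnight at 35.5C. Compound-alone read 3 min (agonist phase), followed by EC20 capsaicin challenge for 2 min (enhancer phase).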
# [7] = target: D(1A) dopamine receptor (Homo sapiens) (UniProt P21728); test: HTS Assay for Allosteric Agonists of the Human D1 Dopamine Receptor: Primary Screen for Agonists (AID 488981)
# Procedure, shortened: (§1)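 Calcium flux in an inducible, force-coupled HEK293 Trex D1 line (overnight at 30 C): agonist mode is the 180 s kinetic read after compound; potentiator mode is the following 180 s read after dopamine at EC20.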
# [8] = target: D(1A) dopamine receptor (Homo sapiens) (UniProt P21728); test: HTS Assay for Allosteric Agonists of the Human D1 Dopamine Receptor: Primary Screen for Potentiators (AID 488982)
# Procedure, shortened: as §1
# [9] = target: D(1A) dopamine receptor (Homo sapiens) (UniProt P21728); test: HTS Assay for Allosteric Agonists of the Human D1 Dopamine Receptor: Primary Screen for Antagonists (AID 488983);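 further: calcium flux response to an EC80 dopamine challenge measured with no-wash dye; nearly all actives have a fitted effect of over 65% in size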
# Procedure, shortened: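 Kinetic fluorescence at 1 cycle/sec tracked intracellular calcium in force-coupled, tetracycline-inducible HEK293 T-REx D1 cells. Loss of response to an EC80 dopamine dose, given 180 s after compound, marked antagonists.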
# [10] = Validation screen for small molecules that induce genotoxicity in human embryonic kidney (HEK293T) cells expressing luciferase-tagged ELG1 (AID 493106)
# Procedure, shortened: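 Cells were dispensed at 2,000 per well, then 23 nL compound or DMSO was pinned in. After 16 hr at 37 °C and 5% CO2, ONE-Glo reagent was added. Luciferase activity was measured following 30 min at room temperature.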
# [11] = target: ATPase family AAA domain-containing protein 5 (Homo sapiens) (UniProt Q96QE3); test: Validation screen for small molecules that inhibit ELG1-dependent DNA repair in human embryonic kidney (HEK293T) cells expressing luciferase-tagged ELG1 (AID 493107);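 further: cells co-treated with the DNA-damaging agent 5-fluorouridine alongside compound; series mostly up to about 46 µM; inhibitors lower the ELG1-luciferase luminescence signal; nearly all actives have a fitted effect of over 70% in size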
# Procedure, shortened: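 Cells are dispensed in 1536-well format, then 5-fluorouridine and compound are pinned in. After a 16 hr incubation at 37 °C and 5% CO2, ONE-Glo is added and luciferase measured on a CCD imager.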
# [12] = Nrf2 qHTS screen for inhibitors: Validation (AID 493153; active means well fitted inhibition curve with a large enough effect in the main read-out, with a control signal flat, not every such curve was filed as active); conditions: Potency: luciferase luminescence; viability change: measured here: cytotoxicity max response
# Procedure, shortened: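 A549 ARE_Fluc, 5% FBS OPTI-MEM; cpd titration, 18-24 h, 37°C/5% CO2. Read 1: CellTiter-Fluor (Ex 405/Em 525), cytotox. Read 2: luciferase lum, Nrf2 activity.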
# [13] = qHTS for Inhibitors of Cell Surface uPA Generation: Validation Assay (AID 493164);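 further: RAW 264.7 macrophage cells exposed to compound for 18 h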
# Procedure, shortened: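 ATP-Lite luminescence read-out: ATP remains high when uPA activity-dependent LF translocation into the cytoplasm is blocked. RAW 264.7 cells, 18 h compound exposure at 37 C; 7-point titration, 2.45 nM to 38.3 uM final.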
# [14] = target: Galactokinase (Homo sapiens) (UniProt P51570); test: qHTS Validation Assay for Inhibitors of Human Galactokinase (GALK) (AID 493189)
# Sequence of Galactokinase (Homo sapiens) (P51570 whole entry, looked up): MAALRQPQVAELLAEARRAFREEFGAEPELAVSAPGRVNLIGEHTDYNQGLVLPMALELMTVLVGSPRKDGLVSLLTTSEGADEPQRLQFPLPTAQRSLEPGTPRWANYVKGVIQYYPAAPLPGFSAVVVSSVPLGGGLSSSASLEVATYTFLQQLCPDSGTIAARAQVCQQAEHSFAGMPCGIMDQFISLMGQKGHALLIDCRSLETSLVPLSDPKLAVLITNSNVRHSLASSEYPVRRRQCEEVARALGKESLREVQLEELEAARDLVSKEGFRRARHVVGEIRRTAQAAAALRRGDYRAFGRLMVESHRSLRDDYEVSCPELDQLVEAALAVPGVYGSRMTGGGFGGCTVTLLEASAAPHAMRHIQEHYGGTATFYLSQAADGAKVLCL
# Procedure, shortened: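 5 nM GALK / 100 uM galactose / 35 uM ATP, 20 mM HEPES pH8.0, 5 mM MgCl2, 60 mM NaCl, 1 mM DTT, 0.01% BSA (final). RT 1 h; Kinase-Glo Plus luminescence.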
# [15] = Validation screen for small molecules that induce DNA re-replication in SW480 colon adenocarcinoma cells (AID 504364)
# Procedure, shortened: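 Image-based qHTS: compounds were incubated with SW480 cells for 48 hr, nuclei stained with Hoechst, and per-nucleus fluorescence intensity scanned to flag cells with excess DNA content.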
# [16] = target: Peptidyl-prolyl cis-trans isomerase NIMA-interacting 1 (Homo sapiens) (UniProt Q13526); test: qHTS Validation Assay to Find Inhibitors of Pin1 (AID 504536; active means well fitted inhibition curve with a large enough effect in the polarisation, with a control signal flat, not every such curve was filed as active; the % refers to the polarisation)
# Sequence of Peptidyl-prolyl cis-trans isomerase NIMA-interacting 1 (Homo sapiens) (Q13526 whole entry, looked up): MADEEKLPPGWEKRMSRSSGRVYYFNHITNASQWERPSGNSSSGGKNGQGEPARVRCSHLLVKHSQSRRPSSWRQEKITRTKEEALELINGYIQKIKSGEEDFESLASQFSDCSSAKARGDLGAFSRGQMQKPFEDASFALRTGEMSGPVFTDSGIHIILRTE
# Procedure, shortened: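 Fluorescence polarization competition: compounds (titration) displace HiFluor-488-labeled Pin1-1b peptide from Pin1 (0.3 uM final) in pH 7.5 HEPES buffer with DTT, 10 min at room temperature; %Activity normalized to no-enzyme wells, curves fitted.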
# [17] = target: Phosphoglycerate kinase, glycosomal (Trypanosoma brucei brucei) (UniProt P07378); test: qHTS Validation Assay to Find Inhibitors of Phosphoglycerate Kinase (AID 504547)
# Sequence of Phosphoglycerate kinase, glycosomal (Trypanosoma brucei brucei) (P07378 whole entry, looked up): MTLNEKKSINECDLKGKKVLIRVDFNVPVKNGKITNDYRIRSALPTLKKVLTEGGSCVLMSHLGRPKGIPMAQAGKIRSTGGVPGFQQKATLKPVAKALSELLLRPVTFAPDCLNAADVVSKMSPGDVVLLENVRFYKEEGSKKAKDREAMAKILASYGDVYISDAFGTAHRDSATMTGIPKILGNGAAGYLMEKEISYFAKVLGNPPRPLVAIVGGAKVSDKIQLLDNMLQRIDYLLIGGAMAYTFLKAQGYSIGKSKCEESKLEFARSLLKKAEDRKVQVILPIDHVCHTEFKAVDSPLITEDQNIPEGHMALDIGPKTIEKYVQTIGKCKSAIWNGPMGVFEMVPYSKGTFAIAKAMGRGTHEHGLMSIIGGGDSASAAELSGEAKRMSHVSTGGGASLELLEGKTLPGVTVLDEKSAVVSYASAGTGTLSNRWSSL
# Procedure, shortened: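 Luminescence end-point (Kinase-Glo Plus, 10 min) after a 60 min room-temperature coupled reaction. GAPDH at 100nM final supplies 1,3-BPG to PGK. Buffer: 100mM TEA pH 7.6, 5mM MgCl2, 0.01% Tween-20. Wells lacking PGK served as controls.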
# [18] = target: Thyrotropin receptor (Homo sapiens) (UniProt P16473); test: qHTS Assay for Antagonists of the Thyroid Stimulating Hormone Receptor (AID 488980); further: series mostly up to about 58 µM
# Sequence of Thyrotropin receptor (Homo sapiens) (P16473 whole entry, looked up): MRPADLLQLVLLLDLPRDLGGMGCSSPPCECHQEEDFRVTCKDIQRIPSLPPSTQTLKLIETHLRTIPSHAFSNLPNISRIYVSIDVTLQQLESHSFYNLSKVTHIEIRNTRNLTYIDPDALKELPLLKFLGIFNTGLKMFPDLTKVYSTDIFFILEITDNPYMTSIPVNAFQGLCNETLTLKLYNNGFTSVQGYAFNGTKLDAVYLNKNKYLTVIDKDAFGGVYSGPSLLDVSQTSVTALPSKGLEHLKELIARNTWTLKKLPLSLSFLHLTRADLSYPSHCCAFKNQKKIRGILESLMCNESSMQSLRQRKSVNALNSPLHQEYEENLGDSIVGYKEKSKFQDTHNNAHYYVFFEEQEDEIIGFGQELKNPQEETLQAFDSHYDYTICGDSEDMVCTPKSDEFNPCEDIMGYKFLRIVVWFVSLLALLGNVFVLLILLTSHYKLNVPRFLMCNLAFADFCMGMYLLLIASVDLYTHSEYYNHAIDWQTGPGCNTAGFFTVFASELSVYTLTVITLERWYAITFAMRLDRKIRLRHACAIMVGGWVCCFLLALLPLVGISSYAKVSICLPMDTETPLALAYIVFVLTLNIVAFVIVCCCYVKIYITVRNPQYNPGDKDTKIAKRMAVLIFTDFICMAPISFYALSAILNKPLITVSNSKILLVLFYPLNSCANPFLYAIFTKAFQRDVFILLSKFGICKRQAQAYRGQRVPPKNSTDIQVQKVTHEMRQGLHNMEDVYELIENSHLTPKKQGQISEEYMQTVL
# Procedure, shortened: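 Readout is cAMP by HTRF competition between cellular cAMP and cAMP-d2 for a cryptate-labelled antibody. Antagonism was assessed in TSHR-transfected HEK293 cells stimulated with 4 nM TSH (EC80, final) in the presence of RO 20-1724.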
# [19] = target: ATP-dependent 6-phosphofructokinase (Trypanosoma brucei brucei) (UniProt O15648); test: qHTS Assay to Find Inhibitors of T. brucei phosphofructokinase: hit validation (AID 492961);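 further: luminescence reports ADP formed as PFK phosphorylates fructose-6-phosphate with ATP; series mostly up to about 51 µM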
# Sequence of ATP-dependent 6-phosphofructokinase (Trypanosoma brucei brucei) (O15648 whole entry, looked up): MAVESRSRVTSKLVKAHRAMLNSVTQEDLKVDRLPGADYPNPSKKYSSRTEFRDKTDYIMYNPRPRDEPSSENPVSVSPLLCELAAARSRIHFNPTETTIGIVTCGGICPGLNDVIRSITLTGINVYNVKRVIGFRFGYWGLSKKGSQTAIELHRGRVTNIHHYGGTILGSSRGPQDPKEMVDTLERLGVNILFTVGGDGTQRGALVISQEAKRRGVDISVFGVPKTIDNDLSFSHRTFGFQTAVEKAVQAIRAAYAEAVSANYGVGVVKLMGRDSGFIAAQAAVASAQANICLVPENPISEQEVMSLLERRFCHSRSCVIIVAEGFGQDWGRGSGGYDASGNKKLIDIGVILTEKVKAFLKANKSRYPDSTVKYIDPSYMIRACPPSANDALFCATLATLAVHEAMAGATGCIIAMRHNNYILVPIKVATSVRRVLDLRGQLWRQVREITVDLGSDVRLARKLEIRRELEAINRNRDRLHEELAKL
# Procedure, shortened: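 Measures ADP output of PFK (1.25 nM) at 0.1 mM ATP, 0.5 mM F6P, pH 8.0 TEA buffer with 5 mM MgCl2. No-enzyme wells define full inhibition; uninhibited enzyme wells define zero.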
# [20] = target: Thyrotropin-releasing hormone receptor (Homo sapiens) (UniProt P34981); test: qHTS for Small Molecule Agonists and Allosteric Enhancers of Human TRH Receptor: Validation Screen for Agonists (AID 493127;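 active means calcium activation more than 3 SD above the typical response in the agonist read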;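 further: intracellular calcium rise by fluo-8 fluorescence before TRH EC20 addition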); conditions: TRH receptor agonist cell assay; at 2 µM; stronger effect = higher value
# Sequence of Thyrotropin-releasing hormone receptor (Homo sapiens) (P34981 whole entry, looked up): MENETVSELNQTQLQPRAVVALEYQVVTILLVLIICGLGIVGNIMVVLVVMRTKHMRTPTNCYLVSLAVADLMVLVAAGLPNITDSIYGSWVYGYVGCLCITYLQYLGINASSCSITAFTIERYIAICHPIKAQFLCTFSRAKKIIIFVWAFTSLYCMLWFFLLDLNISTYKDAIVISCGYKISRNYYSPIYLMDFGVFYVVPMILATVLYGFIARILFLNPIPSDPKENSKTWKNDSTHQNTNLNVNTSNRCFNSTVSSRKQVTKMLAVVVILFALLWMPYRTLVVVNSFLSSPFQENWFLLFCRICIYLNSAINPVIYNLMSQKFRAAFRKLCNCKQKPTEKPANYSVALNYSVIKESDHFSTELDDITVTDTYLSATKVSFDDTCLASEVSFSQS
# Procedure, shortened: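 Compounds are added by online pintool to dye-loaded TRHR cells while fluorescence is recorded every second. A rise in calcium signal during the agonist read marks activation; a later 10 nM TRH addition (EC20) serves the separate enhancer mode.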
structure (smiles),measurement,setting,value
O=c1[nH]cnc2[nH]ncc12,Potency,[1],inactive
same,Potency,[2],inactive
same,Potency,[3],inactive
same,Potency,[4],inactive
same,outcome,[5],inactive
same,outcome,[6],inactive
same,Potency,[7],inactive
same,Potency,[8],inactive
same,Potency,[9],inactive
same,Potency,[10],inactive
same,Potency,[11],inactive
same,Potency,[12],inactive
same,viability change,[12],5.19%
same,outcome,[13],inactive
same,outcome,[14],inactive
same,outcome,[15],inactive
same,outcome,[16],inactive
same,outcome,[17],inactive
Cc1[nH]c(=O)c(C#N)cc1-c1ccc2nccn2c1,Potency,[1],inactive
same,Potency,[2],inactive
same,Potency,[3],inactive
same,Potency,[4],inactive
same,outcome,[5],inactive
same,outcome,[6],inactive
same,outcome,[18],inactive
same,Potency,[7],inactive
same,Potency,[9],inactive
same,outcome,[19],inactive
same,Potency,[10],inactive
same,activation,[20],0.25% (inactive)
same,Potency,[12],inactive
same,viability change,[12],7.27%
same,outcome,[13],inactive
same,outcome,[14],inactive
same,outcome,[15],inactive
same,outcome,[16],inactive
same,outcome,[17],inactive
Cc1cn[nH]c1,Potency,[1],inactive
same,Potency,[2],inactive
same,Potency,[3],inactive
same,Potency,[4],inactive
same,outcome,[5],inactive
same,outcome,[6],inactive
same,outcome,[18],inactive
same,Potency,[7],inactive
same,Potency,[8],inactive
same,Potency,[9],inactive
same,outcome,[19],inactive
same,Potency,[10],inactive
same,Potency,[11],inactive
same,Potency,[12],inactive
same,viability change,[12],9.47%
same,outcome,[13],inactive
same,outcome,[14],inactive
same,outcome,[15],inactive
same,outcome,[16],inactive
same,outcome,[17],inactive
CCCC(CCC)C(=O)O,Potency,[1],inactive
same,Potency,[2],inactive
same,Potency,[3],inactive
same,Potency,[4],inactive
same,outcome,[5],inactive
same,outcome,[6],inactive
same,outcome,[18],inactive
same,Potency,[7],inactive
same,Potency,[8],inactive
same,Potency,[9],inactive
same,outcome,[19],inactive
same,Potency,[10],inactive
same,activation,[20],0.688% (inactive)
same,Potency,[12],inactive
same,viability change,[12],2.98%
same,outcome,[13],inactive
same,outcome,[14],inactive
same,outcome,[15],inactive
same,outcome,[16],inactive
same,outcome,[17],inactive
CC(C[N+](C)(C)C)OC(N)=O (stereo not given),Potency,[1],inactive
same,Potency,[2],inactive
same,Potency,[3],inactive
same,Potency,[4],inactive
same,outcome,[5],inactive
same,outcome,[6],inactive
same,Potency,[7],inactive
same,Potency,[8],inactive
same,Potency,[9],inactive
same,outcome,[19],inactive
same,Potency,[10],inactive
same,Potency,[11],inactive
same,activation,[20],0.562% (inactive)
same,Potency,[12],inactive
same,viability change,[12],-0.659%
same,outcome,[13],inactive
same,outcome,[14],inactive
same,outcome,[15],inactive
same,outcome,[16],inactive
same,outcome,[17],inactive
O=C1CCc2cc(OCCCCc3nnnn3C3CCCCC3)ccc2N1,Potency,[1],inactive
same,Potency,[2],inactive
same,Potency,[3],inactive
same,Potency,[4],inactive
same,outcome,[5],inactive
same,outcome,[6],inactive
same,outcome,[18],inactive
same,Potency,[7],inactive
same,Potency,[8],inactive
same,Potency,[9],inactive
same,Potency,[10],inactive
same,Potency,[11],inactive
same,activation,[20],3.38% (inactive)
same,outcome,[13],inactive
same,outcome,[14],inactive
same,outcome,[15],inactive
same,outcome,[16],inactive
same,outcome,[17],inactive
